FadD28 FP inh – blocks FadD28 binding to the bisubstrate probe; fluorescence polarization; 0.22% of 360,000 active; inhibition, % at 12.5 µM; in the data active = inhibition above about 8.5%, passing the limit was not always enough
Mtb hypoxia rep – Mtb hypoxia fluorescent reporter inhibition. M. tuberculosis hypoxia-regulated fluorescent reporter, fluorescence. fluorescence inhibition, % (concentration not given with the values). 0.1% of 300,000 active. AID 1159583; in the data active = fluorescence inhibition mostly above about 23%, no sharp cut-off; inactive = mostly below about 17%
Mtb FBA inh – Mtb fructose-bisphosphate aldolase inhibition. P9WQA3. purified M. tuberculosis FBA, fluorescence read-out. inhibition, % at 1 µM. 2.3% of 360,000 active; in the data active = inhibition above about 27%;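 note: 0% = vehicle and 100% = reference inhibitor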
Mtb UGM inh – Mtb UDP-galactopyranose mutase inhibition. purified UGM, fluorescence polarization probe displacement. inhibition, % at 10 µM. 0.06% of 320,000 active; in the data active = inhibition above about 10%, passing the limit was not always enough
GDH-TPI counter – counter-screen for M. tuberculosis FBA inhibitors: GDH-TPI coupled enzymes. GDH-TPI coupled enzyme counterscreen, NADH absorbance. inhibition, % at 4.8 µM. 1.2% of 360,000 active; in the data active = inhibition above about 30%;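 note: 0% = DMSO wells and 100% = wells lacking the enzyme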
Rv3671c inh – inhibitors of M. tuberculosis serine protease Rv3671c; inhibition, % at 5.96 µM; P9WHR9; 0.048% of 320,000 active; in the data active = inhibition above about 38%;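 note: extracellular domain of Rv3671c used as enzyme; 0% = enzyme with DMSO and 100% = no enzyme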
Target sequence (P9WHR9 whole entry, looked up, the tested form may be a part): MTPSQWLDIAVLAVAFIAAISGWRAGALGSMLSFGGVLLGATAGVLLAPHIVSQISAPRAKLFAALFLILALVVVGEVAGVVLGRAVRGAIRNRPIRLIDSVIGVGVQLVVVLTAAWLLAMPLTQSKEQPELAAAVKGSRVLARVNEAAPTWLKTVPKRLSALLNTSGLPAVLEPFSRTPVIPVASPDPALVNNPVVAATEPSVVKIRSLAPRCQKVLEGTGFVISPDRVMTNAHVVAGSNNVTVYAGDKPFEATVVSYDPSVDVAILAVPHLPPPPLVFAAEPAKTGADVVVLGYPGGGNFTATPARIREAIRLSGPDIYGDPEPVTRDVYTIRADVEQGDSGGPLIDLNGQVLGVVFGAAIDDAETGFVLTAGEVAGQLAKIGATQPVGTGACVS
* = called active by the depositor; x = not tested or not shown; + = active, no number. An excerpt weighted towards active compounds, which were near 3.5% of everything screened.

SMILES	FadD28 FP inh	Mtb hypoxia rep	Mtb FBA inh	Mtb UGM inh	GDH-TPI counter	Rv3671c inh
COc1ccc(C=NNC(=O)c2ccccc2[N+](=O)[O-])cc1COc1c(F)c(F)c(F)c(F)c1F	x	-0.1	x	x	x	x
COc1ccc(C=NN2CCN(c3ccccc3OC)CC2)cc1OC	x	5.1	x	x	x	x
COc1ccc(N(CC(=O)NN=Cc2ccc(F)cc2)S(=O)(=O)c2ccccc2)cc1	x	-4.5	x	x	x	x
O=c1nc(/C=C/c2ccc(O)c(O)c2)oc2ccccc12	0.7	-1.3	-12.5	x	44.4*	x
C=CCN1C=CC(=O)[C@@H](OC(=O)Nc2ccc(Br)cc2)[C@H]1c1ccccc1Br	-1.3	x	3.7	x	33.3*	x
CC(C)OCCCn1c(-c2ccco2)nc2nc3ccccc3nc21	2.2	5.6	+	-0.8	36.0*	-2.8
CCOC(=O)C(N=Nc1sc(C(=O)OCC)c(C)c1C(=O)OCC)=C(C)O	x	-11.2	x	x	x	x
O=C1NC(=O)N(c2ccc(F)cc2)C(=O)/C1=C/c1ccc(N2CCOCC2)cc1	-4.4	16.1	-1.9	-1.2	8.1	-0.9
COC(=O)[C@]12C(=O)NCC(CN1c1ccc(C(F)(F)F)cc1)N2C	x	-5.3	x	x	x	x
COc1cc(C=C2NC(=O)NC2=O)ccc1O	1.5	x	3.6	x	35.4*	x
Nc1ccc(-c2c3ccc(=O)cc-3oc3cc(O)ccc23)cc1C(=O)O	7.1	x	-18.1	45.4*	3.2	9.3
CC=CC=CC(=O)Nc1cccc(C2=NOC3(C2)CC(C(N)=O)N(C(=O)CCCCC)C3)c1 (configuration not stated)	x	6.3	x	x	x	x
O=C(O)c1ccc(-c2ccc(/C=C3\NC(=O)N(Cc4ccc(Cl)cc4)C3=O)o2)cc1Cl	16.5*	5.7	6.1	x	21.1	x
COC(=O)C(Cc1ccccc1)NC(=O)C(N)CC(=O)OCc1ccccc1 (configuration not stated)	x	18.7	x	x	x	x
Nc1c(C(=O)NCC2CCCO2)c2nc3ccccc3nc2n1N=Cc1ccncc1 (configuration not stated)	x	10.9	x	x	x	x
O=C(Cc1ccccc1)NC(Cc1ccc(O)cc1)C(=O)O (configuration not stated)	x	-3.3	x	x	x	x
CC1(C)CC(=O)C(C=NCc2ccc3c(c2)OCO3)=C(O)C1	-2.3	13.1	-4.2	-0.3	-3.4	-6.9
CN(C)/C=C/c1onc(-c2c(F)cccc2Cl)c1C#N	-2.9	x	-1.8	-2.5	31.4*	-12.8
CCc1cc(=O)oc2cc(OC(=O)CN3C(=O)NC4(CCCC4)C3=O)ccc12	-1.4	x	+	-0.6	18.9	0.7
Cc1noc(C)c1S(=O)(=O)N1CCCC(C(=O)Nc2ccc(Cl)cn2)C1 (configuration not stated)	-2.1	x	75.1*	0.3	1.9	7.6
Oc1ccc(/C=N/NC(=S)NC2CC3CCC2C3)cc1 (configuration not stated)	-0.1	x	-0.8	0.5	60.5*	-3.3
Cc1ccc(Nc2nc(N)c(C#N)c(CC#N)c2C#N)cc1	-0.6	-3.9	-1.8	-3.4	37.8*	-6.1
O=C(CSc1nnc(SCc2ccccc2)s1)NN=Cc1c[nH]c2ccccc12	x	-1.3	x	x	x	x
CNc1cccc(-c2cc(OC)c(OC)c(OC)c2)n1	-1.4	x	17.1	x	16.4	x
COC(=O)C1=C(c2ccc(OC(F)(F)F)cc2)C[C@@H]2CC[C@H]1N2C(=O)NCCc1ccccc1	-2.3	x	7.0	2.4	57.9*	-20.5
SMILES	FadD28 FP inh	Mtb hypoxia rep	Mtb FBA inh	Mtb UGM inh	GDH-TPI counter	Rv3671c inh
N#CC1=C(N)C2=C(N3CCCCC3)CCCC2C1(C#N)C#N (configuration not stated)	45.5*	10.0	-2.6	1.2	14.6	8.2
CC(C)(Cl)C1Cc2cc3ccc(=O)oc3cc2O1 (configuration not stated)	-0.2	16.8	166.9*	0.5	26.3	-2.4
O=C(NN1C(=O)/C(=C/c2ccc(O)c([N+](=O)[O-])c2)SC1=S)c1ccccc1Cl	20.7*	20.2	-21.4	1.5	5.0	-10.2
COc1ccc2c(c1)C(c1ccc([N+](=O)[O-])cc1)=NNC(c1ccco1)=N2	1.1	6.4	-0.6	-0.6	33.3*	-6.4
COCCCNC(=S)N/N=C/c1ccc(O)cc1O	0.1	x	2.1	1.1	33.2*	5.2
CCC(=O)NC(=S)Nc1cccc(-c2nc3ncccc3o2)c1	-2.9	-9.0	-1.2	3.8	9.8	-10.8
Cc1cc(C(=O)COc2cccc3cccnc23)c(C)n1C	-1.3	6.2	2.3	16.3*	7.9	-2.9
COc1ccc2c(COC(=O)CNS(=O)(=O)c3ccccc3)cc(=O)oc2c1	-4.9	10.0	118.6*	1.8	13.7	2.4
Cn1c(=O)c2cc(NC(=S)NCc3ccccc3F)ccc2n1Cc1ccccc1	0.3	x	18.4	x	10.1	x
COCCNC(=O)/C(C#N)=C\c1ccc(CNC(=O)C(=O)Nc2ccc(C)c(C)c2)o1	-2.9	x	-0.7	-1.7	21.7	-3.3
CN(Cc1ccco1)S(=O)(=O)c1nnc(NC(=O)c2ccc(F)cc2)s1	0.2	-6.2	8.6	0.8	37.9*	-6.0
O=C(CN1C(=O)/C(=C/c2ccco2)SC1=S)Nc1ccc(O)c(C(=O)O)c1	36.3*	3.8	5.0	0.7	11.6	-4.2
CCC(=O)Oc1c(C(=O)CC)cc2c(C)cc(=O)oc2c1C	-1.7	-9.3	9.8	0.7	14.6	4.3
COC(=O)c1c(C#N)c(N)nc2c1CCC2	-1.3	14.0	130.1*	7.5	1.4	8.1
COc1cc(/C=C2\SC(=S)N(NC(=O)c3ccccc3O)C2=O)ccc1O	11.5*	-1.5	-13.2	-25.3	8.1	-113.5
O=C(NCC1CCCO1)c1cc(-c2ccco2)nc2ccccc12 (configuration not stated)	-3.2	3.1	183.1*	0.4	27.6	2.3
CCc1nnc(NS(=O)(=O)c2ccc(NC=CC(=O)c3ccc(C)cc3)cc2)s1	x	6.3	x	x	x	x
CCCCc1c(O)n2c(nc3ccccc32)[nH]c1=O	-2.8	x	-11.9	1.6	-0.4	1.8
COc1ccc(C2CC(c3cccc(Cl)c3)=NN2c2ccc(S(N)(=O)=O)cc2)cc1 (configuration not stated)	-0.4	1.2	141.1*	x	18.8	x
COC(=O)c1c(C(=O)OC)c2c(-c3ccccc3)cc3cccc1n32	-10.5	x	120.8*	x	15.2	x
NC(=O)CCC(NC(=O)c1ccc(F)cc1)C(=O)OCC(=O)NCc1ccc(F)cc1 (configuration not stated)	x	6.4	x	x	x	x
COc1ccc(Cl)cc1C=NNC(=O)c1c(-c2ccccc2)noc1C	x	0.3	x	x	x	x
CCOc1cc(/C=N/n2c(C)nnc2C)ccc1O	-3.9	x	3.1	-2.8	40.0*	2.9
COc1cc2c(cc1/C=C/C(=O)O)OC(C)C2 (configuration not stated)	-2.6	14.3	+	2.6	4.1	-3.6
O=c1oc2cc(O[C@@H]3OC[C@@H](O)[C@H](O)[C@H]3O)ccc2c2ccccc12	-0.6	0.0	71.5*	2.1	14.7	3.4
Cc1noc(/C=C/N(C)C)c1S(=O)(=O)N1CCC(C(=O)NC(C)(C)C)CC1	0.1	4.2	-2.7	-1.1	41.0*	3.0
Cn1c(N2CCOCC2)c(C=NOC(=O)c2ccc(F)cc2)c2ccccc21	x	20.7	x	x	x	x
Cc1ccc(C=Nn2c(C)n[nH]c2=S)o1	x	2.3	x	x	x	x
CC(O)C1CN=C(N)N1CCCCC1CCCCC1 (configuration not stated)	x	12.1	x	x	x	x

Screening data as filed in PubChem.
